Rows were chosen to be rich in hits. Some 2.4% of all compounds tested hit in one or more screens of this group.
TRHR agonist: TRH receptor (human) agonism | P34981 | TRHR cells, calcium flux fluo-8, FDSS agonist mode | activation, % at 2 µM | 360,000 compounds, 0.18% hits | AID 493084; in the data active = activation above about 30%; also: 0% is about no effect
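Agonist-mode FDSS calcium read (Ex 480/Em 530, 1 s cycles) in 1536-well TRHR cells with fluo-8 dye, after 10-cycle baseline and 23 nL compound addition; TRH at EC20 (10 nM final) added afterwards for the enhancer phase.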
GLP1R ag: activates the human GLP-1 receptor; 380,000 compounds, 0.007% hits; P43220; Potency, µM (doses to about 45.6 µM), without a hit: top-dose activation, hits mostly activators; HEK293 GLP-1R CRE-luciferase, luminescence, 4-6 h; cells express a hypersensitive GLP-1R form; also: potency is read from the fitted curve at half-maximal effect; % of control where 0% means no effect
Target sequence (P43220 whole entry, looked up): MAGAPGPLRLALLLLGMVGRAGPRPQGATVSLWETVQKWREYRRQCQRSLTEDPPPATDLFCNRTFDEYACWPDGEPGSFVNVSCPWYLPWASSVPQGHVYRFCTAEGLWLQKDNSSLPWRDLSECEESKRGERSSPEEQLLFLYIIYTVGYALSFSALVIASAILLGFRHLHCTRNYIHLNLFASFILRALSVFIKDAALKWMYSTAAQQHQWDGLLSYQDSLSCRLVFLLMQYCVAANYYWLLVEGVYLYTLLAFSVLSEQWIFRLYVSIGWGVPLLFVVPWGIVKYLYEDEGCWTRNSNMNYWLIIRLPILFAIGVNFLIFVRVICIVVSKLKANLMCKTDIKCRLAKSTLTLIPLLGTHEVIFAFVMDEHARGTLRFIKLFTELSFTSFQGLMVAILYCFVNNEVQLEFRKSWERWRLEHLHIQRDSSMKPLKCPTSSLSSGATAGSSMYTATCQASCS
PTHR1 ag: agonists of human PTHR1 parathyroid hormone receptor. Q03431. HEK293 GP2 PTHR1 cells, GloSensor cAMP luminescence, 1 h. Potency, µM (doses to about 115 µM), without a hit: at the top dose activation, usual class: activators. 410,000 compounds, 0.075% hits. AID 743266; also: potency is read from the fitted curve at half-maximal effect; nearly all actives have a fitted effect of over 55% in size
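HEK-293-derived GP2 cells expressing PTHR1 and a GloSensor cAMP reporter, 3,000/well, plated overnight, given luciferin plus IBMX (each 0.5 mM as added) for 1 h at 37 °C, then compound for 1 h at 37 °C. Luminescence was read after 15 min at room temperature.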
TRHR PAM: allosterically enhances the human TRH receptor | P34981 | TRHR cells, fluo-8 calcium fluorescence, EC20 TRH enhancement | enhancement, % at 2 µM | 360,000 compounds, 0.66% hits | AID 493056; in the data active = enhancement above about 30%; also: 0% is about no effect
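TRHR-expressing cells loaded with fluo-8 calcium dye were read kinetically (ex 480/em 530) during compound addition, then stimulated with an EC20 of TRH (10 nM final). Enhancement of the Gq-mediated intracellular calcium response was scored.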
GLP1R cytotox: cytotoxic in the GLP-1 receptor inverse agonist counter-screen. HEK293 cAMP-luciferase reporter cells, luminescence, 24 h. Potency, µM (highest dose often 38.3 µM), inactives show top-dose activity change, negative = inhibition, hits mostly inhibitors. 410,000 compounds, 0.13% hits;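 also: loss of luciferase light is scored as toxicity; potency is read from the fitted curve at half-maximal effect; % is scaled to controls: 0 for no effect and ±100 for the full control effect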
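Step one: seed cells (200 cells/uL, DMEM with 10% Nu serum, 1% pen-strep). Step two: 12-hour incubation at 37 deg C. Step three: pin 23 nL compound, incubate 24 hr. Step four: add luciferase reagent, read luminescence 12 min later.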
GLP1R inv ag: inverse agonists of human GLP-1 receptor. HEK293 GLP-1R CRE-luciferase, luminescence, 24 h; GLP-1R form is constitutively active. Potency, µM (series often up to 38.3 µM), without a hit: top-dose activity change, negative = inhibition, hits mostly inhibitors. P43220. 410,000 compounds, 1.6% hits; also: potency is read from the fitted curve at half-maximal effect; % is scaled to controls: 0 for no effect and ±100 for the full control effect; nearly all actives have a fitted effect of over 55% in size
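Readout was luciferase luminescence, measured 12 min after detection reagent at room temperature. Beforehand, GLP-1R reporter HEK293 cells had sat 12 h, then received compounds for 24 hr at 37 deg C.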
Numbers without * were called inactive; i = inactive; ? = inconclusive; nt = no result given; [ ] = another dose, or the depositor's remark. Unless noted, calls follow the shape of the dose curve; as a rule, active = well fitted curve in the direction sought with a large enough effect; inconclusive = small, poorly fitted or top-dose-only effect, or another doubt; inactive = no such curve, though single readings can be large; an effect the other way counts as inactive or inconclusive.

SMILES	TRHR agonist	GLP1R ag	PTHR1 ag	TRHR PAM	GLP1R cytotox	GLP1R inv ag
C[N+]1(CC2COC(c3ccccc3)(c3ccccc3)O2)CCCCC1 (configuration not stated)	nt	3%	nt	nt	nt	nt
CSc1nsc(NN)n1	nt	-1%	-37%	nt	-30%	-18%
Brc1c(CSc2nc3ccccc3s2)nc2ncccn12	0	7%	-6%	6	-3%	40%
CCc1nnc(NC(=O)C2=NN(C3CCS(=O)(=O)C3)C(=O)CC2)s1 (configuration not stated)	0	-1%	18%	12	8%	8%
CCN(Cc1nc(-c2ccc(Cl)cc2)no1)CC1CCCO1 (configuration not stated)	0	5%	-20%	-3	21%	1.3µM*
CCN1CCN(c2cc(C(C)C)nc3c(-c4ccccc4)c(C)nn23)CC1	-1	20%	i	5	?	4µM*
Cc1cccnc1NC(=O)/C=C/c1ccc2c(c1)OCO2	1	4%	0%	-8	6%	?
Cc1c(C(=O)Nc2ccccc2F)cnn1-c1ccccc1	-2	-5%	-20%	-5	-3%	-25%
Fc1ccc(CNc2nc(-c3ccco3)cc(C(F)(F)F)n2)cc1	0	-6%	-11%	38*	-17%	?
CN(C1CCCCC1)S(=O)(=O)c1ccc(NC(=O)c2ccc(Br)o2)cc1	0	1%	-68%[57.5 µM]	28	-6%	7.1µM*
COc1ccc(N(CCC(=O)Nc2ccccc2F)S(=O)(=O)c2ccc(C)cc2C)cc1	-1	5%	-10%	5	-1%	10µM*
CCCC(=O)N1CCN(Cc2ccc3c(c2)OCO3)CC1	0	-1%	-2%	-2	0%	13%
O=C(Nc1cccc(C(F)(F)F)c1)Oc1ccc(Cl)c2cccnc12	2	-1%	i	-11	0%	13µM*
O=C(O)CC/C(=C\c1cccc(NC(=O)c2ccccc2Cl)c1)c1nc2ccccc2s1	0	-3%	-94%	9	-16%	5%
Cc1cc(NC(=O)CSc2nc(-c3ccco3)cc(C(F)(F)F)n2)n(-c2ccccc2)n1	-1	9%	-7%[57.5 µM]	3	-11%	-25%
CC1(C)NC(=O)N(CCOCCOc2ccc3ccccc3c2Br)C1=O	0	4%	i	2	-11%	4%
Cc1ccc(-n2nnnc2SCC(=O)N2CCc3ccccc3C2)c(C)c1	0	-3%	-25%	7	-14%	0%
C=C(C)COc1ccc(-c2ncncc2-c2ccccc2OC)c(O)c1	-1	29%	-5%	1	7%	?
Cc1ccc(S(=O)(=O)N(C)c2ccc(C(=O)NCC(c3ccco3)N3CCCC3)cc2)cc1 (configuration not stated)	nt	11%	-30%	nt	7%	?
Cc1ccc(S(=O)(=O)N2C[C@H]3n4c(=O)ccc(=O)n4C[C@H](OC(=O)Nc4c(C)noc4C)[C@@]3(O)C2)cc1	nt	-2%	-13%	nt	10%	-3%
CC(=O)N1N=C(c2ccc(Cl)cc2)OC1(C)C	0	9%	-14%	34*	-6%	2%
c1ccc(Nc2nc(Nc3ccccc3)nc(N3CCNCC3)n2)cc1	0	9%	?	2	?	?
Cc1cc(Cl)c(S(=O)(=O)N2CCSCC2)cc1OCC(N)=O	0	14%	-12%	-1	15%	-7%
[O-]/C(=C(\C(=S)Nc1ccc(SC(F)F)cc1)[n+]1ccccc1)c1cc(Cl)ccc1Cl	1	11%	-33%	6	-11%	6.3µM*
CC(C)Oc1cc(F)ccc1-c1cc(C(=O)Nc2ccccc2)[nH]n1	nt	28%	-13%	nt	-2%	11µM*
SMILES	TRHR agonist	GLP1R ag	PTHR1 ag	TRHR PAM	GLP1R cytotox	GLP1R inv ag
CCOc1ccccc1CNC(=O)c1oc2c(c1C)-c1nn(Cc3cccc(Cl)c3)cc1CC2	1	nt	i	-1	-5%	?
O=C(CC(c1ccco1)S(=O)(=O)c1ccccc1)c1ccccc1 (configuration not stated)	0	1%	-96%	0	-4%	21%
N#CC1=C(N)Oc2n[nH]c(-c3ccccc3)c2C1c1ccncc1 (configuration not stated)	0	0%	-16%	6	7%	2%
CCOc1cc(CNCCO)cc(Br)c1OCc1ccccc1	0	7%	-1%	-3	-28%	6.3µM*
COc1ccc(C(CNC(=O)c2oc3ccccc3c2C)N2CCCC2)cc1 (configuration not stated)	0	?	i	-2	-25%	?
Cc1ccc2nc(-c3cccc(-c4cccc(Cl)c4)c3)c(NCc3ccccc3)n2c1	1	-14%	-7%	3	0%	11µM*
CCOc1ccc(-c2cc(C(=O)N3CCN(c4cccc(C)c4)C(C)C3)c3ccccc3n2)cc1 (configuration not stated)	0	nt	-24%	-14	-15%	5µM*
CC(=O)Nc1cccc(NC(=O)CS(=O)(=O)c2cn(CC(=O)N3CCCC3)c3ccccc23)c1	1	-3%	i	2	3%	-9%
CCN(C(=O)c1cccc(S(=O)(=O)N(C)C)c1)C12CC3CC(CC(C3)C1)C2	-1	13%	-75%	3	-23%	?
Cc1c(Cl)cccc1NC(=O)N1CCCN(c2nc(-c3ccccc3)ns2)CC1	0	6%	-21%	-4	-5%	5µM*
COc1ccc(NC(=O)CN(C)C(=O)CSCc2c(C)noc2C)cc1	1	-1%	-24%	-3	19%	7%
C#CCN(C[C@@H]1[C@@H](OC(=O)Nc2cccs2)[C@@H](OC(=O)Nc2cccs2)Cn2c(=O)ccc(=O)n21)S(=O)(=O)c1ccc(C)cc1	nt	-8%	-54%	nt	?	2.8µM*
Cn1c(/C=C/c2ccccc2)nc2ccccc21	-1	2%	-94%	-8	-16%	4.5µM*
COc1cccc(CNC(=O)CCC2CCCN(Cc3cc4ccccc4o3)C2)c1 (configuration not stated)	0	9%	i	2	1%	11µM*
O=C1NN(c2ccccc2)C(=O)C1=Cc1ccccc1	nt	-1%	-14%	nt	?	4µM*
O=Cc1cc2ccccc2nc1SCc1ccc(Cl)cc1	1	4%	-6%	-2	?	0%
Cc1ccc(NS(=O)(=O)c2ccc3nc(-c4ccccc4)[nH]c3c2)cc1Cl	-1	-5%	-91%	10	-14%	10µM*
CC1C(=O)N(Cc2ccc([N+](=O)[O-])cc2)c2ccccc2N1C(=O)c1c(F)cccc1F (configuration not stated)	-1	4%	-74%	-4	1%	10µM*

Screening results (PubChem)
